Targets with a hit are over-represented here; the source holds about 8,800 in all. About 0.5% of all pairs of compound and target were hits. A number with no mark means an inactive call.
Assays:
Experiment in all cases: log2 fold change, soluble protein after heating vs DMSO (PISA); higher = thermal stabilisation; K562 lysate, 10 uM; active = over 0.2 and 3.5 SD of the protein, either way, in both replicates (recomputed)
erlotinib = compound: C#Cc1cccc(Nc2ncnc3cc(OCCOC)c(OCCOC)cc23)c1 [erlotinib]
Procedure, shortened: (§1)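 Soluble protein was defined as the supernatant remaining after 21,000xg for 90 min, following pooling of heated aliquots and adjustment to 0.5% NP-40 at 4°C. Before that, crude K562 extract at 1 mg/mL protein in PBS pH 7.4 with 1 mM MgCl2 was treated with 10 μM compound for 30 min and heated for 3 min across 48°C-58°C. Quantification used TMTpro 16plex LC-MS/MS with channel sums equalised, and values are log-two fold changes in thermal stability relative to solvent controls from duplicates.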

[1] = compound: C/C(=N\NC(=O)C1=CC(=CC=C1)S(=O)(=O)N2CCOCC2)/C3=C(C=CC(=C3)Cl)O
Procedure, shortened: as §1

[2] = compound: C1=CC(=CC=C1C2=NC3=C(N2)C=C(C=C3)C(=O)N)OC4=CC=C(C=C4)Cl
Procedure, shortened: as §1

[3] = compound: C1=CC2=C(C=CC(=C2)/C=C\3/C(=O)NC(=NCC4=CC=CS4)S3)N=C1
Procedure, shortened: as §1

[4] = compound: C1=CC2=NC=CN=C2C=C1/C=C/3\C(=O)NC(=O)S3
Procedure, shortened: as §1

[5] = compound: C1=CC=C(C=C1)C2=NC(=C(N2)C3=CC=NC=C3)C4=CC(=C(C=C4)Cl)O
Procedure, shortened: as §1

[6] = compound: C1=CC=C2C(=C1)C3=NNC4=CC=CC(=C43)C2=O
Procedure, shortened: as §1

[7] = compound: C1CCN(C1)C(=O)NC2=CC=CC(=C2)NC3=NC=C(C(=N3)NCCC4=CN=CN4)Br
Procedure, shortened: as §1

[8] = compound: C1CN(CCC1(CC2=CC=C(C=C2)Cl)N)C3=NC=NC4=C3C=CN4
Procedure, shortened: as §1

IRAK-1-4 Inhibitor I = compound: C1COCCN1CCN2C3=CC=CC=C3N=C2NC(=O)C4=CC(=CC=C4)[N+](=O)[O-] [IRAK-1-4 Inhibitor I]
Procedure, shortened: as §1

ibrutinib = compound: C=CC(=O)N1CCC[C@@H](n2nc(-c3ccc(Oc4ccccc4)cc3)c3c(N)ncnc32)C1 [ibrutinib]
Procedure, shortened: as §1

[9] = compound: CC(=O)c1cnc2ccc(-c3cc(Cl)c(O)c(Cl)c3)nc2c1N[C@H]1CC[C@H](CN(C)C)CC1
Procedure, shortened: as §1

ralimetinib = compound: CC(C)(C)Cn1c(N)nc2ccc(-c3[nH]c(C(C)(C)C)nc3-c3ccc(F)cc3)nc21 [ralimetinib]
Procedure, shortened: as §1

[10] = compound: CC(C)(O)CC(=O)NCCn1ccc2ncnc(Nc3ccc(Oc4cccc(C(F)(F)F)c4)c(Cl)c3)c21
Procedure, shortened: as §1

[11] = compound: CC(C)C1=C2N=C(C=C(N2N=C1)NCC3=CC=CC=C3)NCCCCCCN
Procedure, shortened: as §1

[12] = compound: CC1=C(C(CC(=O)N1)C2=CC=C(C=C2)C(F)(F)F)C(=O)NC3=C(C=C4C(=C3)C=NN4)F
Procedure, shortened: as §1

[13] = compound: CC1=C(C2=C(C=C1)C(=O)C3=CC=CC=C3N2CCCN)C
Procedure, shortened: as §1

[14] = compound: CC1=C(C=C(C=C1)NC(=O)C2=CC(=CC=C2)C(C)(C)C#N)NC3=CC4=C(C=C3)N=CN(C4=O)C
Procedure, shortened: as §1

[15] = compound: CC1=C(C=C(C=C1)NC(=O)C2=CC(=CC=C2)N(C)C)NC(=O)C3=CC=C(C=C3)O
Procedure, shortened: as §1

[16] = compound: CC1=CC=C(C=C1)SC2=C3C=C(SC3=CN=C2)C(=O)N
Procedure, shortened: as §1

Chain of UniProt Q13616 (Q13616 whole entry, looked up): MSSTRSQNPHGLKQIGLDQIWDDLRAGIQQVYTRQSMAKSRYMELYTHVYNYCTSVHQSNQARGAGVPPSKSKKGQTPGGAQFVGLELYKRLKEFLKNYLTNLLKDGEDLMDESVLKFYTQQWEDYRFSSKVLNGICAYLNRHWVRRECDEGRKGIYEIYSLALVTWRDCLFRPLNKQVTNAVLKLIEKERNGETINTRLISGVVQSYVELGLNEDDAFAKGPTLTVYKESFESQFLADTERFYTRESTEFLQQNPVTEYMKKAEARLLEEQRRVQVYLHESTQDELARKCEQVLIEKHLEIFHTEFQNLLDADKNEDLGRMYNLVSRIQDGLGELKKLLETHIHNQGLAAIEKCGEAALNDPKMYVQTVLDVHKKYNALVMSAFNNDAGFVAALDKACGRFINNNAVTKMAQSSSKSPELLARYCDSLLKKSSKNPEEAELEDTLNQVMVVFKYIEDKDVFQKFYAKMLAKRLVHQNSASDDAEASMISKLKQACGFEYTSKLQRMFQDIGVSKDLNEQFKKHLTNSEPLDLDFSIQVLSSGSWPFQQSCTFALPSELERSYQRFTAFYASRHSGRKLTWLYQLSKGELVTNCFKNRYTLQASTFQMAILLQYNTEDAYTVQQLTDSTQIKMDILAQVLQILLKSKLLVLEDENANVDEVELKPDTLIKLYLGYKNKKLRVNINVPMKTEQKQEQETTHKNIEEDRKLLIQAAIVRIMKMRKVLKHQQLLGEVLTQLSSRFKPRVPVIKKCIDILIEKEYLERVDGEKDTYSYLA
Chain of UniProt P26374 (P26374 whole entry, looked up): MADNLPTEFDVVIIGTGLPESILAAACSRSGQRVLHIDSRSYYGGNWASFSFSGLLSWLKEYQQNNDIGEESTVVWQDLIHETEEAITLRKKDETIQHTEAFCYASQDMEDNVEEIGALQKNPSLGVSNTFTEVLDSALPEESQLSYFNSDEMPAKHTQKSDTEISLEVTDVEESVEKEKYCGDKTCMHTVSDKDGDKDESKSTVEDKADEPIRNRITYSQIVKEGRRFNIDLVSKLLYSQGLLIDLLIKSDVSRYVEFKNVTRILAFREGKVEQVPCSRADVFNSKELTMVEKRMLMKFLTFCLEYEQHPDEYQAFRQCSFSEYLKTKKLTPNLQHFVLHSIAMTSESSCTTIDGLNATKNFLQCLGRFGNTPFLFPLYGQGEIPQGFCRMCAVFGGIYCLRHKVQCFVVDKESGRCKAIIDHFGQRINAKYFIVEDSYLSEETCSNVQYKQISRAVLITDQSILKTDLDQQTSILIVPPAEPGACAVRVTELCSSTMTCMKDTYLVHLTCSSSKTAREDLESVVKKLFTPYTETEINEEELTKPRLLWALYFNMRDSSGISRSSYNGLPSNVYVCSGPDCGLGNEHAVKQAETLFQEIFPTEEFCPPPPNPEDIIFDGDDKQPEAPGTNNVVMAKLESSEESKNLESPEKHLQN
Chain of UniProt P00374 (P00374 whole entry, looked up): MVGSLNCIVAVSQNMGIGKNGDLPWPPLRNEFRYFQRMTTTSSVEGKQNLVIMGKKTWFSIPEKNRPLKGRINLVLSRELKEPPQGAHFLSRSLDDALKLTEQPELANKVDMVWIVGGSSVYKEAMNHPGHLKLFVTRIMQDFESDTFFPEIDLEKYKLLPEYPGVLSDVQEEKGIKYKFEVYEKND
Chain of UniProt Q96BY6 (Q96BY6 whole entry, looked up): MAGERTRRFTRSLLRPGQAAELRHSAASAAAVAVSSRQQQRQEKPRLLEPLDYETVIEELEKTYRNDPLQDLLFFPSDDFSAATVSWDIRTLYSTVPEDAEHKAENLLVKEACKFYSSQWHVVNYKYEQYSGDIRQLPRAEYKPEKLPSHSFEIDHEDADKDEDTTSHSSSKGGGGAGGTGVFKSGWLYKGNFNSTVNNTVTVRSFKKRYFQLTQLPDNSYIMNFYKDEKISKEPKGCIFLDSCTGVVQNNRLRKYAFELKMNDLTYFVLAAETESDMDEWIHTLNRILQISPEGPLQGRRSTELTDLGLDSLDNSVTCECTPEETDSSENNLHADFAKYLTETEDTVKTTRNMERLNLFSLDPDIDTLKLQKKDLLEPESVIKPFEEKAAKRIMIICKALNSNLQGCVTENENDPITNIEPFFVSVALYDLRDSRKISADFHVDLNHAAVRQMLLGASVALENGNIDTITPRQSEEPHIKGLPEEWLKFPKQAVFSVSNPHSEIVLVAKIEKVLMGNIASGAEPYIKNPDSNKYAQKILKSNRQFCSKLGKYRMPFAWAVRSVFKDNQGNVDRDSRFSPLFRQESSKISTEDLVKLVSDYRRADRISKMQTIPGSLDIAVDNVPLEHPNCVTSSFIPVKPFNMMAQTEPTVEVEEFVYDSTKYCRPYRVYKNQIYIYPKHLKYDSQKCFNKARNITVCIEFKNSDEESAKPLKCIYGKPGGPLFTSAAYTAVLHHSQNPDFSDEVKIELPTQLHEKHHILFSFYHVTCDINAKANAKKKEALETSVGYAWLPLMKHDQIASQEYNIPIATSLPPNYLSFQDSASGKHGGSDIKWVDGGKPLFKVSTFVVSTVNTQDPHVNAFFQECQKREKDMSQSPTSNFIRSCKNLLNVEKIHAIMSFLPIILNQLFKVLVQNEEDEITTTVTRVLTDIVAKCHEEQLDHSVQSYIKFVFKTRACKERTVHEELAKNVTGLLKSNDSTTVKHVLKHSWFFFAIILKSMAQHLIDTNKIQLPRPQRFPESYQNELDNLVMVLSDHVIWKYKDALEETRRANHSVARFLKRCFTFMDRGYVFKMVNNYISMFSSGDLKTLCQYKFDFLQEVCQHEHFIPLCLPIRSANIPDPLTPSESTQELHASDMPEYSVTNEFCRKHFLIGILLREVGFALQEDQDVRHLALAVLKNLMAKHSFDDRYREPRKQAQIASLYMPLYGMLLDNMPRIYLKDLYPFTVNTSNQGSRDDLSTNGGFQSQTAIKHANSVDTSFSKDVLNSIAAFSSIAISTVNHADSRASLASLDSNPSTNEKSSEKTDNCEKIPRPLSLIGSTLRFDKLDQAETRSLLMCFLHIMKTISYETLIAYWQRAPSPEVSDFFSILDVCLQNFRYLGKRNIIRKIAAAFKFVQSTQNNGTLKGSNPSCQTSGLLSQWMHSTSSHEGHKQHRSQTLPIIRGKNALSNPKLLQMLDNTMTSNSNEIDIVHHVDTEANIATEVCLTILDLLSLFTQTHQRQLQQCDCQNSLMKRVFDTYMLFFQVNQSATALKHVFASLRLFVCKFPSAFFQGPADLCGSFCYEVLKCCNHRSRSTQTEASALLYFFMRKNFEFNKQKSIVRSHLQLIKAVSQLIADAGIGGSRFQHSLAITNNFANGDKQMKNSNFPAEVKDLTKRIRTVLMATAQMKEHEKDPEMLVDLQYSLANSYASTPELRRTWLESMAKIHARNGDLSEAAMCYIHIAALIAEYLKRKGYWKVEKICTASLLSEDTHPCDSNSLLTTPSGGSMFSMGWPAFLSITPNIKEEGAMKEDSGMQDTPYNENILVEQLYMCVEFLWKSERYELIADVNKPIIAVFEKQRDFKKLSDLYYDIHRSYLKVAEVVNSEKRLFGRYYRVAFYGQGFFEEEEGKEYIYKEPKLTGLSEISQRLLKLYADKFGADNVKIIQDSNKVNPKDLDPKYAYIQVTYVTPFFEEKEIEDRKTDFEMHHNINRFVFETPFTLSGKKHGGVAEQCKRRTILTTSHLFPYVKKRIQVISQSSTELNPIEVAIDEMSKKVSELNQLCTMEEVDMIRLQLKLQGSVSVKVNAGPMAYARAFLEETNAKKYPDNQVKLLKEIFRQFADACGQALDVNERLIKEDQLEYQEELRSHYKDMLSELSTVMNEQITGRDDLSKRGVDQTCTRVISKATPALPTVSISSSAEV
Chain of UniProt P48729 (P48729 whole entry, looked up): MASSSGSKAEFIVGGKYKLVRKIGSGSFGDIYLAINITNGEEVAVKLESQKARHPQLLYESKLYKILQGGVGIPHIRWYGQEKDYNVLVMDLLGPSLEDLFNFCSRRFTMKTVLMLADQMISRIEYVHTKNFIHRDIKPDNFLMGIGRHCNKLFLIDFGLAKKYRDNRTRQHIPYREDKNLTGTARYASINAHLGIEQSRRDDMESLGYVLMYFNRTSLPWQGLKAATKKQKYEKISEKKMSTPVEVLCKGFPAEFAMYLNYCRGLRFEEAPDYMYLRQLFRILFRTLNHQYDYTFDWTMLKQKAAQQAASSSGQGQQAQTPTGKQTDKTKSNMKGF
Chain of UniProt P57737 (P57737 whole entry, looked up): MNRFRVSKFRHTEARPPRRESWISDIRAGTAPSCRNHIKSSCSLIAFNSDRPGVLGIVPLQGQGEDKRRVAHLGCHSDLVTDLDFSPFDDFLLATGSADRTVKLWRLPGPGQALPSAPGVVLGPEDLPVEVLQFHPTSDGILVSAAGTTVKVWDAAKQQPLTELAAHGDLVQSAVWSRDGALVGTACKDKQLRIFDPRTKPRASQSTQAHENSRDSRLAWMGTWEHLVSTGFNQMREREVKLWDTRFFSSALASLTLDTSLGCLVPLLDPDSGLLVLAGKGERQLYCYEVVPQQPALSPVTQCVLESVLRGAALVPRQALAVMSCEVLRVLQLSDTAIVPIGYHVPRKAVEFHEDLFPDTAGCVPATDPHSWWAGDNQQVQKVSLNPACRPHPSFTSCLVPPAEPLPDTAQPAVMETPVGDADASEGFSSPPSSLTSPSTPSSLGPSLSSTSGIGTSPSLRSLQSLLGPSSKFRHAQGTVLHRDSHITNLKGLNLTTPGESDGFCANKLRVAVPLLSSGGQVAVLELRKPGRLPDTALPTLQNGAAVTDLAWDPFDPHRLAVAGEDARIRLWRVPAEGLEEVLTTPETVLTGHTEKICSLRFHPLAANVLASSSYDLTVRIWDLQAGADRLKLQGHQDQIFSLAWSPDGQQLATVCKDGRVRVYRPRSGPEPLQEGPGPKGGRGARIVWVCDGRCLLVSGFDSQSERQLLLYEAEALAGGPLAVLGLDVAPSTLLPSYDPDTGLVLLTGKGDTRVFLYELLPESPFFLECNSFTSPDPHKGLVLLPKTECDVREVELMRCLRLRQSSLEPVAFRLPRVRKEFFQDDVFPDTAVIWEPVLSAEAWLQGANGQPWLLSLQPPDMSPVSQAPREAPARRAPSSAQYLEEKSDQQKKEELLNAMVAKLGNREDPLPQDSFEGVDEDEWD

Target	log2 fold change (erlotinib)	log2 fold change [1]	log2 fold change [2]	log2 fold change [3]	log2 fold change [4]	log2 fold change [5]	log2 fold change [6]	log2 fold change [7]	log2 fold change [8]	log2 fold change (IRAK-1-4 Inhibitor I)	log2 fold change (ibrutinib)	log2 fold change [9]	log2 fold change (ralimetinib)	log2 fold change [10]	log2 fold change [11]	log2 fold change [12]	log2 fold change [13]	log2 fold change [14]	log2 fold change [15]	log2 fold change [16]
CMIP (UniProt Q8IY22)	0.003	0.05	-0.008	0.055	0.035	0.023	-0.067	-0.001	-0.023	-0.011	0.057	0.024	0	0.004	-0.011	0.001	-0.021	0	0.029	0.004
CKAP2 (UniProt Q8WWK9)	0	-0.158	-0.062	-0.148	-0.015	0.006	-0.611 (active)	-0.007	0.046	0.014	-0.065	-0.057	-0.017	0.016	-0.053	-0.012	-0.004	0.003	-0.027	0.03
CUL1 (UniProt Q13616)	-0.011	0.006	0.026	0.01	0.009	-0.011	0.017	0	-0.006	-0.013	0.02	0.005	-0.004	-0.016	-0.018	-0.014	0.016	0.02	-0.001	-0.01
CTNNBL1 (UniProt Q8WYA6)	0.023	0.052	0.023	0.018	0.015	0.103	-0.033	-0.042	-0.033	0.088	0	0.047	-0.095	-0.169	0.017	-0.051	-0.04	0.015	0.056	0.01
CNP (UniProt P09543)	-0.005	-0.066	0.002	-0.012	-0.022	0.007	-0.004	-0.016	0	-0.002	0.024	0.01	0.028	0.019	0.022	0.042	0.038	-0.018	-0.015	0.01
CKAP5 (UniProt Q14008)	0.018	0.003	0.005	-0.01	-0.009	0.002	-0.055	-0.015	0.004	0.001	-0.024	-0.008	0.015	-0.012	-0.007	0.007	0.005	-0.013	0.023	0.006
CSNK1A1 (UniProt P48729)	-0.027	-0.106	0.093	0.028	0.013	0.217	0.406 (active)	-0.082	-0.032	-0.038	-0.098	0.148	0.088	-0.002	-0.035	-0.019	-0.002	-0.029	0	0.003
CNST (UniProt Q6PJW8)	0.044	-0.013	0.05	0.01	-0.004	0.007	-0.054	-0.022	0.036	0.023	0	0.006	0.031	0.022	0.012	0.176	-0.01	-0.035	0.006	-0.002
CORO7 isoform 3 (UniProt P57737)	0.035	-0.009	-0.079	0.013	0	0.016	-0.016	0.009	0.026	-0.04	-0.01	0.002	0.016	0.031	0.009	-0.013	-0.006	-0.006	0.02	0.005
DOCK10 (UniProt Q96BY6)	-0.23	-0.191	-0.03	0.007	-0.094	-0.048	-0.034	-0.064	-0.028	-0.017	-0.151	0.02	-0.001	-0.008	-0.084	-0.161	0.008	0.246	-0.045	0.022
CNOT6L (UniProt Q96LI5)	-0.011	0	0.007	-0.02	0.007	-0.04	-0.042	-0.018	-0.012	0.002	0.02	0.015	0.037	-0.06	-0.05	0.064	-0.07	0.008	-0.041	0.016
DHFR (UniProt P00374)	0.031	0.046	-0.023	-0.019	0.045	0.025	-0.01	0.034	0.019	-0.055	-0.013	0.155	-0.058	0.016	0.024	-0.018	-0.013	-0.029	0.025	0.033
CHML (UniProt P26374)	-0.03	-0.031	0.028	-0.026	-0.013	-0.021	-0.004	-0.033	-0.001	-0.012	-0.029	-0.017	-0.008	-0.004	-0.009	-0.012	0	-0.003	-0.017	-0.006
CSNK2B (UniProt P67870)	0.045	-0.107	-0.039	0.151	0.33 (active)	-0.012	0.198	0.145	0.041	0.021	-0.004	0.408 (active)	0.003	-0.013	0	-0.054	0.114	-0.004	-0.015	-0.016
COTL1 (UniProt Q14019)	-0.012	0.04	0.013	-0.006	-0.02	0	0.004	0.022	0.008	-0.03	0.038	0.001	-0.025	0.049	-0.007	-0.055	0.02	-0.019	-0.015	-0.004
CNIH4 (UniProt Q9P003)	0.049	-0.139	-0.06	0.129	-0.071	-0.022	-0.162	0.01	-0.131	-0.078	0.13	-0.014	0.006	-0.152	0.278	0.066	-0.115	-0.008	0.211	-0.024

Reference: the supplement of paper PMC10849652
